Assay results reported in PubChem BioAssay (Tox21).
Unmarked numbers belong to inactive results. Inconclusive results are not listed. A call without a number means that no potency is given here. Active and inactive are the calls of the source. Unless noted, the call rests on the fitted dose curve; in most records, active means well fitted curve in the direction sought with a large enough effect in the repeat runs; inconclusive means weak or mixed curves; inactive means no such curve, though single readings can be large; an effect the other way counts as inactive or inconclusive.

Experiments:
[1] = qHTS assay to identify small molecule agonists of the estrogen related receptor (ERR) signaling pathway from Tox21 library (AID 1224849; calls by dose curve; further: nearly all actives have a fitted effect of over 15% in size)
Method in brief: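 Six hours post-seeding at 37 C/5% CO2, ERR cells receive DMSO-solubilised compounds; after 18 h at 37 C, ONE-Glo reagent is applied and luminescence recorded.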

[2] = qHTS RealTime-Glo MT Cell Viability Assay in HEK293 cells - 32 hour (AID 1224868); further: nearly all actives have a fitted effect of over 50% in size; further: potency means the concentration at half of the fitted maximal effect
Method in brief: (§1)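 Nonlytic real-time viability readout: viable cells convert prosubstrate to NanoLuc substrate, giving luminescence proportional to live cell number. HEK293, 600 cells/well, compound added after 5 h, continuous culture at 37 C.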

[3] = A CellTox Green Cytotoxicity Assay to monitor cytotoxicity in HEK293 cells - 0 hour (AID 1224869); further: nearly all actives have a fitted effect of over 50% in size
Method in brief: (§2)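 Seeding of HEK293 cells together with cytotoxicity dye preceded a 5 h incubation at 37 C/5% CO2. Test compounds in DMSO were then added and fluorescence monitored across 40 h.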

[4] = qHTS RealTime-Glo MT Cell Viability Assay in HepG2 cells - 40 hour (AID 1224870); further: nearly all actives have a fitted effect of over 50% in size
Method in brief: (§3)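 HepG2 cells mixed with RealTime-Glo MT reagents (NanoLuc plus cell-permeant prosubstrate) were seeded at 600 cells/well, incubated 5 h at 37 C/5% CO2, then pinned with compounds in DMSO; nonlytic luminescence tracked viability during 40 h treatment.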

[5] = A CellTox Green Cytotoxicity Assay to monitor cytotoxicity in HEK293 cells - 40 hour (AID 1224871); further: nearly all actives have a fitted effect of over 45% in size
Method in brief: as §2

[6] = qHTS RealTime-Glo MT Cell Viability Assay in HEK293 cells - 16 hour (AID 1224872); further: top concentration of the series differs between compounds; nearly all actives have a fitted effect of over 50% in size
Method in brief: as §1

[7] = qHTS RealTime-Glo MT Cell Viability Assay in HepG2 cells - 8 hour (AID 1224873); further: nearly all actives have a fitted effect of over 55% in size
Method in brief: as §3

[8] = A CellTox Green Cytotoxicity Assay to monitor cytotoxicity in HEK293 cells - 24 hour (AID 1224875); further: series mostly up to about 77 µM; nearly all actives have a fitted effect of over 45% in size
Method in brief: as §2

[9] = qHTS RealTime-Glo MT Cell Viability Assay in HepG2 cells - 24 hour (AID 1224867); further: nearly all actives have a fitted effect of over 50% in size
Method in brief: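 Luminescence read-out: viable HepG2 cells reduce a prosubstrate to a NanoLuc substrate, giving a signal proportional to live cell number. Reads taken at 0, 8, 16, 24, 32 and 40 h of compound exposure at 37 C.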

[10] = qHTS RealTime-Glo MT Cell Viability Assay in HEK293 cells - 40 hour (AID 1224874); conditions: RealTime-Glo luminescence; max response: active compounds read low; further: nearly all actives have a fitted effect of over 50% in size
Method in brief: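 Tox21 screen in HEK293 using RealTime-Glo MT chemistry, with cells and reagent co-dispensed. Luminescence proportional to viable cell number was captured at intervals during 40 h compound exposure at 37 C.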

Structure (SMILES) | outcome [1] | Potency [2] | Potency [3] | outcome [4] | Potency [5] | Potency [6] | outcome [7] | Potency [8] | outcome [9] | max response [10]
Cc1ncc([N+](=O)[O-])n1CC(O)CCl (stereo not drawn) | inactive | inactive | inactive | inactive | inactive | inactive | inactive | inactive |  | 
CCC(CO)CO |  | inactive | inactive | inactive | inactive | inactive | inactive |  | inactive | -4.1%
CN[C@@H]1[C@@H](O)[C@@H](O[C@@H]2[C@H](O)[C@H](O[C@H]3OC(CN)=CC[C@H]3N)[C@@H](N)C[C@H]2N)OCC1(C)O (stereo partly drawn) | inactive | inactive | inactive | inactive |  | inactive | inactive | inactive |  | 1.03%
Nc1ccc(C(=O)OCC(O)CO)cc1 (stereo not drawn) |  | inactive | inactive | inactive | inactive | inactive | inactive |  | inactive | 2.88%
C=CCOCC(O)CCl (stereo not drawn) |  | inactive | inactive | inactive | inactive | inactive | inactive |  | inactive | 
CC(C)CCC(=O)CCC(C)C | inactive | inactive |  | inactive | inactive | inactive | inactive | inactive |  | 
CCOC(=O)CC#N |  | inactive | inactive | inactive | inactive | inactive | inactive | inactive | inactive | -0.316%
O=C1c2ccccc2-c2ccccc21 | inactive | inactive | inactive | inactive | inactive | inactive | inactive | inactive |  | 
Nc1cc(Cl)cc(S(=O)(=O)O)c1O |  | inactive | inactive | inactive | inactive | inactive | inactive |  | inactive | -4.63%
O=S(=O)(O)CCO |  | inactive | inactive | inactive | inactive | inactive | inactive |  | inactive | 
O=C(O)C(=O)Nc1cccc(-c2nn[nH]n2)c1 |  | inactive | inactive | inactive | inactive | inactive | inactive |  | inactive | 
C/C=C(\C)C(=O)OCC/C=C\CC |  | inactive | inactive | inactive | inactive | inactive | inactive | inactive | inactive | 2.25%
COc1ccc(N=Nc2cc(C)c(N=Nc3ccc(S(=O)(=O)O)cc3)cc2OC)cc1 |  | inactive | inactive | inactive | inactive | inactive | inactive |  | inactive | 
C=CCOc1c(Br)cc(Br)cc1Br | inactive | inactive | inactive | inactive | inactive |  | inactive | inactive |  | 2.02%
COc1ccc(OC)c(NC(=O)CC(C)=O)c1 |  | inactive | inactive | inactive | inactive | inactive | inactive | inactive | inactive | 2.24%
C[C@H](CCC(=O)NCC(=O)O)[C@H]1CC[C@H]2[C@@H]3[C@H](O)C[C@@H]4C[C@H](O)CC[C@]4(C)[C@H]3C[C@H](O)[C@]12C | inactive | 9.49 µM (active) | inactive | inactive | inactive |  | inactive | inactive |  | 
CC(=O)Nc1ncc([N+](=O)[O-])s1 |  | inactive | inactive | inactive | inactive | inactive | inactive |  | inactive | 0.8%
Nc1cc(S(=O)(=O)O)ccc1S(=O)(=O)O |  | inactive | inactive | inactive | inactive | inactive | inactive | inactive | inactive | 21%
CCCCCCCCCCCCCCCCCCN(C)C | inactive | inactive | inactive | inactive |  | inactive | inactive |  |  | 0.677%
CNC(=O)NC |  | inactive | inactive | inactive | inactive | inactive | inactive | inactive | inactive | 1.12%
CCCOCCOCCOCCO | inactive | inactive | inactive | inactive |  | inactive | inactive | inactive |  | -22.3%
CC(=O)/C=C/c1ccco1 | inactive | inactive | inactive | inactive | inactive | inactive | inactive | inactive |  | 7.79%
CCCCCCCCCCCCC1CO1 (stereo not drawn) |  | inactive | inactive | inactive | inactive | inactive | inactive |  | inactive | -5.34%
CCCCC/C=C/CC(=O)OC |  | inactive | inactive | inactive | inactive | inactive | inactive |  | inactive | -0.743%
CC(=O)N1CCN(c2ccc(O)cc2)CC1 |  | inactive | inactive | inactive | inactive | inactive | inactive | inactive | inactive | 7.56%
CCC(C)N (stereo not drawn) |  | inactive | inactive | inactive | inactive | inactive | inactive | inactive | inactive | -5.31%

Structure (SMILES) | outcome [1] | Potency [2] | Potency [3] | outcome [4] | Potency [5] | Potency [6] | outcome [7] | Potency [8] | outcome [9] | max response [10]
CN[C@@H]1[C@H](O)[C@H](NC)[C@H]2O[C@@]3(O)C(=O)C[C@@H](C)O[C@H]3O[C@@H]2[C@H]1O |  | inactive | inactive | inactive | inactive | inactive | inactive | inactive | inactive | -13.7%
O=S(=O)(O)SSS(=O)(=O)O |  | inactive | inactive | inactive | inactive | inactive | inactive | inactive | inactive | 4.41%
Cc1ccccc1C |  | inactive | inactive | inactive | inactive | inactive | inactive | inactive | inactive | 13.2%
Cc1ccc(C(=O)C(=O)O)cc1C |  | inactive | inactive | inactive | inactive | inactive | inactive | inactive | inactive | -0.829%
CC(=O)OCCCc1ccccc1 |  | inactive | inactive | inactive | inactive | inactive | inactive | inactive | inactive | 4.03%
CNCc1ccccc1 |  | inactive | inactive | inactive | inactive | inactive | inactive | inactive | inactive | -3.32%
CCC(=O)OCCC(C)CCC=C(C)C (stereo not drawn) |  | inactive | inactive | inactive | inactive | inactive | inactive | inactive | inactive | -5.38%
CCN1CN(CC)CN(CC)C1 |  | inactive | inactive | inactive | inactive | inactive | inactive | inactive | inactive | 4.59%
COC(OC)C(C)c1ccccc1 (stereo not drawn) |  | inactive | inactive | inactive | inactive | inactive | inactive | inactive | inactive | 5.02%
O=C(O)c1ccc(OCCN2CCCCC2)cc1 |  | inactive | inactive | inactive | inactive | inactive | inactive | inactive | inactive | 5.16%
CC(C)(CO)[C@@H](O)C(=O)NCCCO |  | inactive | inactive | inactive | inactive | inactive | inactive | inactive | inactive | 4%
C[C@H](CCC(=O)O)[C@H]1CC[C@H]2[C@@H]3[C@H](O)C[C@@H]4C[C@H](O)CC[C@]4(C)[C@H]3C[C@H](O)[C@]12C |  | inactive | inactive | inactive | inactive | inactive | inactive | inactive | inactive | -1.02%
O=C1NC2NC(=O)NC2N1 (stereo not drawn) |  | inactive | inactive | inactive | inactive | inactive | inactive | inactive | inactive | 1.34%
CCOC(=O)CC(CC(=O)OCC)(OC(C)=O)C(=O)OCC |  | inactive | inactive | inactive | inactive | inactive | inactive | inactive | inactive | -6.27%
Cc1c(C(C)C)c(=O)n(-c2ccccc2)n1C |  | inactive | inactive | inactive | inactive | inactive | inactive | inactive | inactive | 3.94%
CCCCC(CC)CNC(=O)CC(C)OC(=O)CCC(=O)O (stereo not drawn) |  | inactive | inactive | inactive | inactive | inactive | inactive | inactive | inactive | 3.69%
Cn1c(=O)c2c(ncn2CC2OCCO2)n(C)c1=O |  | inactive | inactive | inactive | inactive | inactive | inactive | inactive | inactive | 7.08%
C=C(C)C(=O)OC1CC(C)CC(C)(C)C1 (stereo not drawn) |  | inactive | inactive | inactive | inactive | inactive | inactive | inactive | inactive | 3.29%
CC(C)SCc1ccco1 |  | inactive | inactive | inactive | inactive | inactive | inactive | inactive | inactive | 4.71%
CCCCCCCCCCCCCC(=O)OC |  | inactive | inactive | inactive | inactive | inactive | inactive | inactive | inactive | 12.2%
COc1cc([N+](=O)[O-])ccc1N |  | inactive | inactive | inactive | inactive | inactive | inactive | inactive | inactive | -15.5%
C[N+](C)(C)CC(O)CCl (stereo not drawn) |  | inactive | inactive | inactive | inactive | inactive | inactive | inactive | inactive | -4.6%
C[C@H]1O[C@H](O[C@H]2[C@H](O)[C@@H](O)[C@@H](O[C@H]3[C@H](O)[C@@H](O)[C@H](O)O[C@@H]3CO)O[C@@H]2CO)[C@H](O)[C@@H](O)[C@@H]1N[C@H]1C=C(CO)[C@@H](O)[C@H](O)[C@H]1O |  | inactive | inactive | inactive | inactive | inactive | inactive | inactive | inactive | 6.78%
C=CCOCC(CO)(COCC=C)COCC=C |  | inactive | inactive | inactive | inactive | inactive | inactive | inactive | inactive | 0.319%
CCOC(=O)CCCCCCCCC(=O)OCC |  | inactive | inactive | inactive | inactive | inactive | inactive | inactive | inactive | 5.25%
C=C(C)[C@@H]1CC[C@@H](C)C[C@@H]1O |  | inactive | inactive | inactive | inactive | inactive | inactive | inactive | inactive | 0.357%
